We go through one compound from ChEMBL document CHEMBL2218924, “A broad activity screen in support of a chemogenomic map for kinase signalling research and drug discovery” (Biochem J, 2013).

In test [1] the target is T1, Ephrin type-A receptor 3 (Homo sapiens) (UniProt P29320).
T1 sequence (whole entry): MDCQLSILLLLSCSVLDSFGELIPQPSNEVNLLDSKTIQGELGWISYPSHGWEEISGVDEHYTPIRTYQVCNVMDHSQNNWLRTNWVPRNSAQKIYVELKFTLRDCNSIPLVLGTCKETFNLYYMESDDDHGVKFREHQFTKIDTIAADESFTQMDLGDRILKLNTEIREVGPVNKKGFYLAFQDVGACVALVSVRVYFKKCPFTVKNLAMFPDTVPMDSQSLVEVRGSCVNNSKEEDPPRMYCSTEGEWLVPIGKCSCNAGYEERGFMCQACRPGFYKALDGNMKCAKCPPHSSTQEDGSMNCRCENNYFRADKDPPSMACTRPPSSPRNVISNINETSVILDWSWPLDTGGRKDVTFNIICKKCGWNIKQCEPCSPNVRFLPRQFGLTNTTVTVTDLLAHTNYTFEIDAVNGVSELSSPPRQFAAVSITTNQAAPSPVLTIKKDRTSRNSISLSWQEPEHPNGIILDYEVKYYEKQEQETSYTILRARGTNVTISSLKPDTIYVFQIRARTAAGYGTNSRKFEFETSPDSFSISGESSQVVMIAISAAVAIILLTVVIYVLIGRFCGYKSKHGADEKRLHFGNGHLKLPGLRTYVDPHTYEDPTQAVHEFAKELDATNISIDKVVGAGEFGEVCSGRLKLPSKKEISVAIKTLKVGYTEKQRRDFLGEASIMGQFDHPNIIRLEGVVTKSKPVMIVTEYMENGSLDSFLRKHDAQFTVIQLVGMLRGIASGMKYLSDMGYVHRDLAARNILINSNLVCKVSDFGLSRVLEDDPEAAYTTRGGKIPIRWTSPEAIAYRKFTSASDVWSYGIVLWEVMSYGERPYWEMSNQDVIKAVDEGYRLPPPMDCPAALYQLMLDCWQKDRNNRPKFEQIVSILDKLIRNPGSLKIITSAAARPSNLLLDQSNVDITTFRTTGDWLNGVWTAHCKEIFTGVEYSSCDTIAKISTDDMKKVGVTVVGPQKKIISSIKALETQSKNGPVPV
The settings on record: at 10 µM.

The target in test [2] is Ephrin type-A receptor 4 (Homo sapiens) (UniProt P54764). To be noted: at 10 µM.
The target of test [3] is Ephrin type-A receptor 7 (Homo sapiens) (UniProt Q15375). To be noted: at 1 µM.
Test [4] shares this target. The settings on record: at 10 µM.
Test [5] has as its target T2, Ephrin type-A receptor 8 (Homo sapiens) (UniProt P29322).
T2 sequence (whole entry): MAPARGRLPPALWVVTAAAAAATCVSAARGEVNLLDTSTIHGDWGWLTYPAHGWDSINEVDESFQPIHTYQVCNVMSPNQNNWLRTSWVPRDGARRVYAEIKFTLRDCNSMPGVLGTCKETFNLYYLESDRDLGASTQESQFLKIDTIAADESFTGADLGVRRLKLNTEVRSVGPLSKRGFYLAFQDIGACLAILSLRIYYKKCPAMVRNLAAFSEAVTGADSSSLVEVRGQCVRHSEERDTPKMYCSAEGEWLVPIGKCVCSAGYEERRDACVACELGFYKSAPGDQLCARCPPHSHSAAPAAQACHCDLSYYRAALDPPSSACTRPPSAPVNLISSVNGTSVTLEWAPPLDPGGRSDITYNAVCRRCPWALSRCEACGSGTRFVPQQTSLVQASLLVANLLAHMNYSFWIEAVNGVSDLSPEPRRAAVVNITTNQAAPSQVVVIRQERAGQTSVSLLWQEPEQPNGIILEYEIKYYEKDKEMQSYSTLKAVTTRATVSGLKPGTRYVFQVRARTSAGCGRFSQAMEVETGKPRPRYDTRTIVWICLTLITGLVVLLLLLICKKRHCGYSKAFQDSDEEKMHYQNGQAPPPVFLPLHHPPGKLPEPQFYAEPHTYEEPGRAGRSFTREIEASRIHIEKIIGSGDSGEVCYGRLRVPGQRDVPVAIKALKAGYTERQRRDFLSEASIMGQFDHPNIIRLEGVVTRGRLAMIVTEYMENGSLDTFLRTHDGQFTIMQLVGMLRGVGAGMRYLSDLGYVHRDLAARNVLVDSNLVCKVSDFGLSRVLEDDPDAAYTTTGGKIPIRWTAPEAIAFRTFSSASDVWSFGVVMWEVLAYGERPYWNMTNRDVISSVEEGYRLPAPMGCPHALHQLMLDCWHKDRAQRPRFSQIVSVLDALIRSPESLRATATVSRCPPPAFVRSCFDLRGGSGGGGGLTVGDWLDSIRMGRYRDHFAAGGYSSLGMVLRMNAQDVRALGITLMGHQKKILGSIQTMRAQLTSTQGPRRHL
The settings on record: at 1 µM.

The target in test [6] is T2, Ephrin type-A receptor 8 (Homo sapiens). The settings on record: at 10 µM.
In test [7] the target is T3, Ephrin type-B receptor 1 (Homo sapiens) (UniProt P54762).
T3 sequence (whole entry): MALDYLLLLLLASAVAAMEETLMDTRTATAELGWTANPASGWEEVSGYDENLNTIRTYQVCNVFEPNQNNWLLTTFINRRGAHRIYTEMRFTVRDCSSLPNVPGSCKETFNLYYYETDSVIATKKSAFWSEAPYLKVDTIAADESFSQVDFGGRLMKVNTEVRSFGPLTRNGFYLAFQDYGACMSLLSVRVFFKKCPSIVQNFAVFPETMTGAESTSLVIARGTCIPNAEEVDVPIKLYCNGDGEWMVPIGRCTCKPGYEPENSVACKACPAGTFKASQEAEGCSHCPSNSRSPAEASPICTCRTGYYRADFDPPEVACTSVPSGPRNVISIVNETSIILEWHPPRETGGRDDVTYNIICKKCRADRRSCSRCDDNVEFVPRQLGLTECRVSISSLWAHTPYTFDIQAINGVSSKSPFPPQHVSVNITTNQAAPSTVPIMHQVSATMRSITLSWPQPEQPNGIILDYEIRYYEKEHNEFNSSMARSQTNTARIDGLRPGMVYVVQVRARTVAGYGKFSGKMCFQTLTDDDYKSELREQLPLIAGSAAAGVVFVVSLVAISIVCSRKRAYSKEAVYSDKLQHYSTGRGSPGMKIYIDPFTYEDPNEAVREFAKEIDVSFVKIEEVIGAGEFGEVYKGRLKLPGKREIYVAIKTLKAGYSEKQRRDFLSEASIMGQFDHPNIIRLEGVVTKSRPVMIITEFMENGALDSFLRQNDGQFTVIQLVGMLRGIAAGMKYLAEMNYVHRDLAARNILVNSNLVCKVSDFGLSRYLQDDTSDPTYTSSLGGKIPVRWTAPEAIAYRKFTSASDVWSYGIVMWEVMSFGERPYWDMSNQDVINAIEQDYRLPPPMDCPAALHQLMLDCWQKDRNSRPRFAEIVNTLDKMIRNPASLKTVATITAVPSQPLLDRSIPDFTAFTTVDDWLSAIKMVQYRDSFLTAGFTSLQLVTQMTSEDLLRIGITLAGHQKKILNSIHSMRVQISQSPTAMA
The settings on record: at 1 µM.

Test [8] concerns the target T3, Ephrin type-B receptor 1 (Homo sapiens). To be noted: at 10 µM.
The target of test [9] is T4, Ephrin type-B receptor 2 (Homo sapiens) (UniProt P29323).
T4 sequence (whole entry): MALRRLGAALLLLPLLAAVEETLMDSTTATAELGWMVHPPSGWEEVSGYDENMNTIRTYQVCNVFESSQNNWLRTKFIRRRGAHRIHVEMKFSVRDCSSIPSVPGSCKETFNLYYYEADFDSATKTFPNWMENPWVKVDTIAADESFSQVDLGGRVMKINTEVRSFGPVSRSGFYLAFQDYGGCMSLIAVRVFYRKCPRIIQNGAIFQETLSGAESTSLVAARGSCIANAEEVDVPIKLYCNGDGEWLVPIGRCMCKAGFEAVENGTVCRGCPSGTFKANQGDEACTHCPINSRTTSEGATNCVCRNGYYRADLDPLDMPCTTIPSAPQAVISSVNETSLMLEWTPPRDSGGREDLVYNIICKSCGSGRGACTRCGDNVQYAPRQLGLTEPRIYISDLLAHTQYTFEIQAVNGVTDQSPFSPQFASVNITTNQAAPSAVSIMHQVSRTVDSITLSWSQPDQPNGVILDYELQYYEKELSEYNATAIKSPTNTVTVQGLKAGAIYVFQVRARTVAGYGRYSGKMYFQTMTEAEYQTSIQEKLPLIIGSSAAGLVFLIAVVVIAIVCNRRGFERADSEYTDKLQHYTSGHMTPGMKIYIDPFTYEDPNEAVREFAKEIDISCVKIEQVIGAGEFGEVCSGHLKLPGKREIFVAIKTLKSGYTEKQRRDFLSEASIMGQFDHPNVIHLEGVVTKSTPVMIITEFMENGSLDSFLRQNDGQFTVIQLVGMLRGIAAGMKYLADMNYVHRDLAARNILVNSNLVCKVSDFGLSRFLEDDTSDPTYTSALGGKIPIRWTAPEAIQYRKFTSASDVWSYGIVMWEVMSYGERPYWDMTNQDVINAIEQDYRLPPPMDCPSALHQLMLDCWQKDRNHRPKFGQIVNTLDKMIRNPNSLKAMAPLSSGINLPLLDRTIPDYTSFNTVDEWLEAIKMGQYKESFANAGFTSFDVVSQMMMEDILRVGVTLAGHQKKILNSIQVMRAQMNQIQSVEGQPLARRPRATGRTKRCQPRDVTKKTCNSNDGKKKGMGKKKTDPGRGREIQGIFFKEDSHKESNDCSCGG
To be noted: at 1 µM.

Test [10] has as its target T4, Ephrin type-B receptor 2 (Homo sapiens). The settings on record: at 10 µM.
The target of test [11] is T5, Ephrin type-B receptor 3 (Homo sapiens) (UniProt P54753).
T5 sequence (whole entry): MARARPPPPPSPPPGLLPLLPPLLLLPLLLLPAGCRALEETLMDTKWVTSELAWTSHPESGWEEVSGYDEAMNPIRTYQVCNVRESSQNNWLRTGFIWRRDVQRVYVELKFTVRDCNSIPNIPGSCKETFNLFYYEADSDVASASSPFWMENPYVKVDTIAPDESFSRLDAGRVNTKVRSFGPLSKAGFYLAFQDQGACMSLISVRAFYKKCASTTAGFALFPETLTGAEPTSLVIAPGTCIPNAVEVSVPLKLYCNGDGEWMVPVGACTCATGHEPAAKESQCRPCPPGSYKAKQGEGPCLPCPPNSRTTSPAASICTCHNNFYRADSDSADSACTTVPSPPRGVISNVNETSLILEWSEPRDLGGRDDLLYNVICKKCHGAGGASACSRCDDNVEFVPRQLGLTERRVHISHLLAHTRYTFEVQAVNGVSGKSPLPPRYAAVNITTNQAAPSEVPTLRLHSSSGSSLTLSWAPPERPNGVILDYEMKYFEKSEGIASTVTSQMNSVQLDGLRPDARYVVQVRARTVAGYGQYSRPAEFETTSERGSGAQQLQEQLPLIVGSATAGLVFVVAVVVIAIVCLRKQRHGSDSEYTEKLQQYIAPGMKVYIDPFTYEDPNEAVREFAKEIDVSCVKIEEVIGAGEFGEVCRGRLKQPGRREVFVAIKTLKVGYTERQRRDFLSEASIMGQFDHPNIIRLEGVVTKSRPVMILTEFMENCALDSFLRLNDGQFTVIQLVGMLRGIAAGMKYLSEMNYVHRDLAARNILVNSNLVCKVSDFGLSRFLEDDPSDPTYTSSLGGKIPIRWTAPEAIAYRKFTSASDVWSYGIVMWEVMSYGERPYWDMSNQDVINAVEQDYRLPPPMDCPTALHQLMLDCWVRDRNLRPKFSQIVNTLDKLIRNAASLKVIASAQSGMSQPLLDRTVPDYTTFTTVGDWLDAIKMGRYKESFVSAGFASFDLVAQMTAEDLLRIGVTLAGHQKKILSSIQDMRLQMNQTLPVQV
The settings on record: at 1 µM.

Test [12] concerns the target T5, Ephrin type-B receptor 3 (Homo sapiens). The settings on record: at 10 µM.
For test [13], the target named is T6, Ephrin type-B receptor 4 (Homo sapiens) (UniProt P54760).
T6 sequence (whole entry): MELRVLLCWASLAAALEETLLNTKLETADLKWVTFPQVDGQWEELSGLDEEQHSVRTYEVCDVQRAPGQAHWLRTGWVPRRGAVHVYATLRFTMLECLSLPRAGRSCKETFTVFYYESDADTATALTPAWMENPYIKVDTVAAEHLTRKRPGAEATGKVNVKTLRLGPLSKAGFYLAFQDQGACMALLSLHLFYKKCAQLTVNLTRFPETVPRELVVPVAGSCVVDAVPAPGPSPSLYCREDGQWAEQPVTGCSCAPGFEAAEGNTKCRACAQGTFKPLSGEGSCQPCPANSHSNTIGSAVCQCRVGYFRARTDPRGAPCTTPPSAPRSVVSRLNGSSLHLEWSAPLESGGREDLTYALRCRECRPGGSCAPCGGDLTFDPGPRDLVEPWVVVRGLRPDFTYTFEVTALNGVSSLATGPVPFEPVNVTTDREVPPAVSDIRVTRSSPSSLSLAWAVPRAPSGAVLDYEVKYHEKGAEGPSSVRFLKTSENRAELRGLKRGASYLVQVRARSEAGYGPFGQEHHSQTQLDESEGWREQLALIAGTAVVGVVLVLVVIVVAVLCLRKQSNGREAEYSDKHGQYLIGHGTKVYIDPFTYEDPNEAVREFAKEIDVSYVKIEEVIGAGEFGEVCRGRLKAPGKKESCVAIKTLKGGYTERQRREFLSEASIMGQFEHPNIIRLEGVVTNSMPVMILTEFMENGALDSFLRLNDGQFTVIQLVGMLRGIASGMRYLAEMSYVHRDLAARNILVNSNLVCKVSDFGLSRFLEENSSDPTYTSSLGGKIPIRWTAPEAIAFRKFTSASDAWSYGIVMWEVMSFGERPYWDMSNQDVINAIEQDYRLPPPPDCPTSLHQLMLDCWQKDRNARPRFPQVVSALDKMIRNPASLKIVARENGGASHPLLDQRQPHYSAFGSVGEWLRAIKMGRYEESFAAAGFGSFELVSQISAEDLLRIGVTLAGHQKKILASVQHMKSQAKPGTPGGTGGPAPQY
To be noted: at 1 µM.

For test [14], the target named is T6, Ephrin type-B receptor 4 (Homo sapiens). The settings on record: at 10 µM.
The target in test [15] is Receptor tyrosine-protein kinase erbB-4 (Homo sapiens) (UniProt Q15303). The settings on record: at 1 µM.
For test [16] the target is unchanged. The settings on record: at 10 µM.
The target in test [17] is Focal adhesion kinase 1 (Homo sapiens) (UniProt Q05397). The settings on record: at 1 µM.

The structures appear in SMILES notation.

Chain of Receptor tyrosine-protein kinase erbB-4 (Homo sapiens) (Q15303 whole entry): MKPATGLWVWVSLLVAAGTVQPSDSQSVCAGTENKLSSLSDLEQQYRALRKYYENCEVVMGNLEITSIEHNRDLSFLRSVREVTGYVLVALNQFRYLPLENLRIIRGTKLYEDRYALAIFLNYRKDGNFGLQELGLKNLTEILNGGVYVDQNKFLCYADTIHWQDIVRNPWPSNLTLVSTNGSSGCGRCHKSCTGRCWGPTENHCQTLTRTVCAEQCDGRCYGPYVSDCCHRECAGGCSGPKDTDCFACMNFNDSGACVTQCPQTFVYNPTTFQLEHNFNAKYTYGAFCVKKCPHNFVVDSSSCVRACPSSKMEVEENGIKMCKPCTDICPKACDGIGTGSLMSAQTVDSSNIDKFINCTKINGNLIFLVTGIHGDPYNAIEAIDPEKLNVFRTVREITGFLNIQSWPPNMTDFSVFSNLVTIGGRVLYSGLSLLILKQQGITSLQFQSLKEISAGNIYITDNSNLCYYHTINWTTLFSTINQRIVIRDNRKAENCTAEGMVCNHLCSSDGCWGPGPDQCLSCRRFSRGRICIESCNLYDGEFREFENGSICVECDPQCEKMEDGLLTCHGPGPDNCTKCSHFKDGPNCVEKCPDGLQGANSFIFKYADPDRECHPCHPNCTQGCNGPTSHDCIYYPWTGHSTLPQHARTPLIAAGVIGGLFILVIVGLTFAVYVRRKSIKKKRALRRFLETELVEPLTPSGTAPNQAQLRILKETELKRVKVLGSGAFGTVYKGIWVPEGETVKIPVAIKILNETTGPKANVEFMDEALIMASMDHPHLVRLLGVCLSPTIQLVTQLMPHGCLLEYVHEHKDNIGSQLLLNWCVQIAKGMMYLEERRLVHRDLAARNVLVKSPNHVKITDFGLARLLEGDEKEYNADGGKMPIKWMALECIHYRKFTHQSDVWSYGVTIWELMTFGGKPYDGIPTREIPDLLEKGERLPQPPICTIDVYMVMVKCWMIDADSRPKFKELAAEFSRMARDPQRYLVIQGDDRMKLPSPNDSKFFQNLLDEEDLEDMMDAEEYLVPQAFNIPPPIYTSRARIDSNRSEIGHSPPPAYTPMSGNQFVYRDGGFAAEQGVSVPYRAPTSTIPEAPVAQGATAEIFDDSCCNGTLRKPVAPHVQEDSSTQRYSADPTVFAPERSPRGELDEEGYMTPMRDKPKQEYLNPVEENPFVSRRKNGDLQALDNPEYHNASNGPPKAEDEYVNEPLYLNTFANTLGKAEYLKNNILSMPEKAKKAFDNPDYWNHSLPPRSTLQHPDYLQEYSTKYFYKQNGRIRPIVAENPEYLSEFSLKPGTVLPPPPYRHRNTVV
Chain of Ephrin type-A receptor 7 (Homo sapiens) (Q15375 28-998 limits assumed): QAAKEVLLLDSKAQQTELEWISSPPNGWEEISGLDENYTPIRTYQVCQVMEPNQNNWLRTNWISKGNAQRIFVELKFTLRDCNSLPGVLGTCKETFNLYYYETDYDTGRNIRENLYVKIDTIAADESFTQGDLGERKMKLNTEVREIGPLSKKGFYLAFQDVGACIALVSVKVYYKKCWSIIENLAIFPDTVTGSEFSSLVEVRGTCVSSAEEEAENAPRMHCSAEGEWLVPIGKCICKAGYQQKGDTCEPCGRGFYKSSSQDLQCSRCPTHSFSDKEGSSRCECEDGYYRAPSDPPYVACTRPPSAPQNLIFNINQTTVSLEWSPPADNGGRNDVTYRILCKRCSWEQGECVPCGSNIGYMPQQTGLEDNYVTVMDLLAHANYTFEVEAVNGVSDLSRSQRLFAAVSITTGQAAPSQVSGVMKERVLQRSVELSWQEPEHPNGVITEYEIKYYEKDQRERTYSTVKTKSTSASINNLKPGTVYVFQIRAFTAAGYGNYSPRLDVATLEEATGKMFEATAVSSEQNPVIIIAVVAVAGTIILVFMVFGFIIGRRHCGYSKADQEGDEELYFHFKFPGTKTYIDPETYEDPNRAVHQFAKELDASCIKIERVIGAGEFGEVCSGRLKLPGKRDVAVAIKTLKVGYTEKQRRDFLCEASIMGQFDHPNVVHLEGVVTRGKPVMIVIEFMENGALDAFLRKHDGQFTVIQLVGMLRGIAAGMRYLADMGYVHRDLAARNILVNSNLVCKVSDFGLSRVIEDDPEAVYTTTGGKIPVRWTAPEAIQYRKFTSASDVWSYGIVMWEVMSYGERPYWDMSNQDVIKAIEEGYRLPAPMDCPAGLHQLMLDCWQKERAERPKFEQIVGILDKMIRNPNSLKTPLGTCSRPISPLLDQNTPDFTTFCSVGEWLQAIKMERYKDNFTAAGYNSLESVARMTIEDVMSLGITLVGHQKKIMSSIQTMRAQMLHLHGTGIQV
Chain of Focal adhesion kinase 1 (Homo sapiens) (Q05397 2-1052 limits assumed): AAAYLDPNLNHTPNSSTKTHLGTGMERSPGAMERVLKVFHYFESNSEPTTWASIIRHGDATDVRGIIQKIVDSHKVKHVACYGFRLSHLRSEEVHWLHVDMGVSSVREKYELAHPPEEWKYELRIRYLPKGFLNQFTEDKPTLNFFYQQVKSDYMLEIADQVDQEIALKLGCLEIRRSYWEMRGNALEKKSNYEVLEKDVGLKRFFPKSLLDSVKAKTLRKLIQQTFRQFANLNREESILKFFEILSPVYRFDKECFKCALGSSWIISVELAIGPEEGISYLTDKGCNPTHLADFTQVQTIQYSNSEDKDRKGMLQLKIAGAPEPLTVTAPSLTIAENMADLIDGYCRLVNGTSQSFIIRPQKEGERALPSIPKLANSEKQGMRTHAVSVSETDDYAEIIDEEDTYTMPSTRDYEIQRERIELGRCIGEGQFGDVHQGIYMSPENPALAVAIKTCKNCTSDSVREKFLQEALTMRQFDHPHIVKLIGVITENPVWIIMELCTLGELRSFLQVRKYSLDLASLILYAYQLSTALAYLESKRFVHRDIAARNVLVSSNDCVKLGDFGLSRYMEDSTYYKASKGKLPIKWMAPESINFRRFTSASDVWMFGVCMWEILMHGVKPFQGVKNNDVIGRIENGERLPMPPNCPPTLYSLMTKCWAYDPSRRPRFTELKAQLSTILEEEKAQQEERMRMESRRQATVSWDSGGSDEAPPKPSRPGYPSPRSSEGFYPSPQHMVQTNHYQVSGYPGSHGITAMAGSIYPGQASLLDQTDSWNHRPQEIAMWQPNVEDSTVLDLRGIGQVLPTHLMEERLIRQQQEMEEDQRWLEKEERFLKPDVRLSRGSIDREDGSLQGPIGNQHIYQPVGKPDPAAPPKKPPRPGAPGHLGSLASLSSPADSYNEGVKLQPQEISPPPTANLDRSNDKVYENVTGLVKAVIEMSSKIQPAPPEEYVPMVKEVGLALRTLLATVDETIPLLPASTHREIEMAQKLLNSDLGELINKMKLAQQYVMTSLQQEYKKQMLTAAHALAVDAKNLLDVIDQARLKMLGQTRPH
Chain of Ephrin type-A receptor 4 (Homo sapiens) (P54764 whole entry): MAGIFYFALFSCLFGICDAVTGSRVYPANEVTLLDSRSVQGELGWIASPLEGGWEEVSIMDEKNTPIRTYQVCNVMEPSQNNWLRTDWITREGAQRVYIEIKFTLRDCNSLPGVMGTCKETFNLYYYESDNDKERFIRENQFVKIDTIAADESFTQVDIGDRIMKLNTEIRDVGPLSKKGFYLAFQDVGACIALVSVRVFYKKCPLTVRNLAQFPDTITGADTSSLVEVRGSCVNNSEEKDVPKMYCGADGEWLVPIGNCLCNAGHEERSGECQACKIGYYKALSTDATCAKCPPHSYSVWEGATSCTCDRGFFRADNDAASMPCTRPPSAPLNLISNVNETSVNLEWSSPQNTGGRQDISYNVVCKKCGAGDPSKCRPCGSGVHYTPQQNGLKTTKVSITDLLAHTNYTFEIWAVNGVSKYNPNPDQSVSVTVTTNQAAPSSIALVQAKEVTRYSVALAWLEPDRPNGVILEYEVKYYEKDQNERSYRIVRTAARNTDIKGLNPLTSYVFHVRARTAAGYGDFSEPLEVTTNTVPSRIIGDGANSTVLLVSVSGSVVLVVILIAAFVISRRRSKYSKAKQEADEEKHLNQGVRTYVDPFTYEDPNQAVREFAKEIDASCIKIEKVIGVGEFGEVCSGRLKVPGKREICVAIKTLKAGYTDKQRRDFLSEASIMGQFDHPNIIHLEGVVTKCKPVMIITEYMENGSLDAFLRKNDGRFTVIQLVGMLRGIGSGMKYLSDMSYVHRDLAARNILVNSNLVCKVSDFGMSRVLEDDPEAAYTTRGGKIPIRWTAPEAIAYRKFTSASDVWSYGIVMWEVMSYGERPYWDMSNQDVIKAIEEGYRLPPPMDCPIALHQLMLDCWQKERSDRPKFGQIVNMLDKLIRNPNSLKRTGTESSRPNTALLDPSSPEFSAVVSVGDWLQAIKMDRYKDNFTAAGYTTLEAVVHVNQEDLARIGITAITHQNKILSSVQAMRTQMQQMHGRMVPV

For `CCN(CC)C(=O)c1ccc(Nc2nc(OCC3CCCCC3)c3nc[nH]c3n2)cc1`, the residual activity came to 60% in test [1]; 73% in [2]; 71% in [3]; 7% in test [4]; 97% in [5]; 64% in test [6]. Besides, the residual activity in [7] was 68%; in [8], 4%; in test [9], 103%; in [10], 32%; in [11], 102% (inactive); in test [12], 52%. Besides, the residual activity in test [13] came to 72%; in test [14], 12%; in test [15], 74%; in test [16], 34%; in [17], 72%.

Usually residual activity stands for the signal under treatment as a percentage of the control signal.
